# In the supplement of paper PMC8728848:
# Only a selection was taken, and the strongest signals are over-represented in it overall.
# B1: MGL (Homo sapiens), Q8IUN9 (protein)
# chain: MTRTYENFQYLENKVKVQGFKNGPLPLQSLLQRLCSGPCHLLLSLGLGLLLLVIICVVGFQNSKFQRDLVTLRTDFSNFTSNTVAEIQALTSQGSSLEETIASLKAEVEGFKQERQAGVSELQEHTTQKAHLGHCPHCPSVCVPVHSEMLLRVQQLVQDLKKLTCQVATLNNNASTEGTCCPVNWVEHQDSCYWFSHSGMSWAEAEKYCQLKNAHLVVINSREEQNFVQKYLGSAYTWMGLSDPEGAWKWVDGTDYATGFQNWKPGQPDDWQGHGLGGGEDCAHFHPDGRWNDDVCQRPYHWVCEAGLGQTSQESH
# Key:
# Assay in all cases: glycan array binding signal (z-score within array); higher = stronger binding
# Conditions in all cases: glycan notation: IUPAC condensed, linker removed
# Fuc(a1-2)Gal = target: Fuc(a1-2)Gal
# Procedure, shortened: (§1)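 From the Consortium for Functional Glycomics database, 3228 arrays were curated, keeping only those whose protein sequence was available. Binding is given as a within-array Z-score averaged across arrays sharing a protein sequence and across linkers. Negative Z-scores can be read as non-binding.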
# [1] = target: Fuc(a1-2)Gal(b1-3)GalNAc(a1-3)[Fuc(a1-2)]Gal(b1-4)Glc
# Procedure, shortened: as §1
# [2] = target: Fuc(a1-2)Gal(b1-3)GalNAc(b1-3)Gal(a1-4)Gal(b1-4)Glc
# Procedure, shortened: as §1
# [3] = target: Fuc(a1-2)Gal(b1-3)GlcNAc6S
# Procedure, shortened: as §1
# [4] = target: Fuc(a1-2)Gal(b1-3)[Fuc(a1-4)]GlcNAc(b1-2)Man(a1-3)[Fuc(a1-2)Gal(b1-3)[Fuc(a1-4)]GlcNAc(b1-2)Man(a1-6)]Man(b1-4)GlcNAc(b1-4)[Fuc(a1-6)]GlcNAc(b1-4)[Fuc(a1-6)]GlcNAc
# Procedure, shortened: as §1
# [5] = target: Fuc(a1-2)Gal(b1-4)GlcNAc(b1-3)Gal(b1-4)GlcNAc
# Procedure, shortened: as §1
# [6] = target: Fuc(a1-2)Gal(b1-4)GlcNAc(b1-6)GalNAc
# Procedure, shortened: as §1
# [7] = target: Fuc(a1-2)Gal(b1-4)[Fuc(a1-3)]GlcNAc(b1-3)[Neu5Ac(a2-6)Gal(b1-4)GlcNAc(b1-6)]Gal(b1-4)Glc
# Procedure, shortened: as §1
# Fuc(a1-2)Gal6S(b1-4)Glc = target: Fuc(a1-2)Gal6S(b1-4)Glc
# Procedure, shortened: as §1
# [8] = target: Fuc(a1-2)Gal6S(b1-4)Glc6S
# Procedure, shortened: as §1
# Fuc(a1-2)[Gal(a1-3)]Gal = target: Fuc(a1-2)[Gal(a1-3)]Gal
# Procedure, shortened: as §1
# [9] = target: Fuc(a1-2)[Gal(a1-3)]Gal(b1-3)GlcNAc(b1-2)Man(a1-3)[Fuc(a1-2)[Gal(a1-3)]Gal(b1-3)GlcNAc(b1-2)Man(a1-6)]Man(b1-4)GlcNAc(b1-4)GlcNAc
# Procedure, shortened: as §1
# [10] = target: Fuc(a1-2)[Gal(a1-3)]Gal(b1-4)Glc
# Procedure, shortened: as §1
# [11] = target: Fuc(a1-2)[GalNAc(a1-3)]Gal(b1-3)GlcNAc(b1-6)GalNAc
# Procedure, shortened: as §1
# [12] = target: Fuc(a1-2)[GalNAc(a1-3)]Gal(b1-4)GlcNAc(b1-6)GalNAc
# Procedure, shortened: as §1
# [13] = target: Fuc(a1-2)[GalNAc(a1-4)]Gal(b1-4)GlcNAc
# Procedure, shortened: as §1
# [14] = target: Fuc(a1-2)[GalNAc(b1-3)]Gal
# Procedure, shortened: as §1
# [15] = target: Fuc(a1-3)[Gal(b1-4)]GlcNAc(b1-6)[Gal(b1-3)GlcNAc(b1-3)]Gal(b1-4)Glc
# Procedure, shortened: as §1
# Gal(a1-2)Gal = target: Gal(a1-2)Gal
# Procedure, shortened: as §1
# [16] = target: Gal(a1-3)Gal(b1-4)GlcNAc(b1-2)Man
# Procedure, shortened: as §1
# [17] = target: Gal(a1-3)Gal(b1-4)GlcNAc(b1-6)GalNAc
# Procedure, shortened: as §1
# Gal(a1-4)Gal(b1-4)GlcNAc = target: Gal(a1-4)Gal(b1-4)GlcNAc
# Procedure, shortened: as §1
# Gal(b1-3)Gal(b1-4)GlcNAc = target: Gal(b1-3)Gal(b1-4)GlcNAc
# Procedure, shortened: as §1
# Gal(b1-3)GalNAc = target: Gal(b1-3)GalNAc
# Procedure, shortened: as §1
# [18] = target: Gal(b1-3)GlcNAc(a1-3)Gal(b1-4)GlcNAc
# Procedure, shortened: as §1
# [19] = target: Gal(b1-3)GlcNAc(b1-3)Gal(b1-4)GlcNAc(b1-2)[Gal(b1-3)GlcNAc(b1-3)Gal(b1-4)GlcNAc(b1-6)]Man(a1-6)[Gal(b1-3)GlcNAc(b1-3)Gal(b1-4)GlcNAc(b1-2)Man(a1-3)]Man(b1-4)GlcNAc(b1-4)[Fuc(a1-6)]GlcNAc
# Procedure, shortened: as §1
# [20] = target: Gal(b1-3)GlcNAc(b1-6)GalNAc
# Procedure, shortened: as §1
# Gal(b1-3)GlcNAc6S = target: Gal(b1-3)GlcNAc6S
# Procedure, shortened: as §1
# Gal(b1-4)GlcNAc = target: Gal(b1-4)GlcNAc
# Procedure, shortened: as §1
# [21] = target: Gal(b1-4)GlcNAc(b1-3)Gal(b1-3)GalNAc
# Procedure, shortened: as §1
# [22] = target: Gal(b1-4)GlcNAc(b1-3)Gal(b1-4)GlcNAc
# Procedure, shortened: as §1
# [23] = target: Gal(b1-4)GlcNAc(b1-6)GalNAc
# Procedure, shortened: as §1
# Gal3S6S(b1-4)GlcNAc6S = target: Gal3S6S(b1-4)GlcNAc6S
# Procedure, shortened: as §1
# GalNAc(a1-3)GalNAc = target: GalNAc(a1-3)GalNAc
# Procedure, shortened: as §1
# [24] = target: GalNAc(a1-3)GalNAc(b1-3)Gal(a1-4)Gal(b1-4)GlcNAc
# Procedure, shortened: as §1
# GalNAc(b1-3)Gal = target: GalNAc(b1-3)Gal
# Procedure, shortened: as §1
# [25] = target: GalNAc(b1-3)Gal(a1-6)Gal(b1-4)Glc
# Procedure, shortened: as §1
# [26] = target: GalNAc(b1-4)GlcNAc(b1-2)Man
# Procedure, shortened: as §1
# GalNAc(b1-4)GlcNAc6S = target: GalNAc(b1-4)GlcNAc6S
# Procedure, shortened: as §1
# GlcNAc(b1-4)GlcNAc = target: GlcNAc(b1-4)GlcNAc
# Procedure, shortened: as §1
# [27] = target: GlcNAc(b1-4)GlcNAc(b1-4)GlcNAc
# Procedure, shortened: as §1
# GlcNAc(b1-6)GalNAc = target: GlcNAc(b1-6)GalNAc
# Procedure, shortened: as §1
# Kdn(a2-6)Gal(b1-4)GlcNAc = target: Kdn(a2-6)Gal(b1-4)GlcNAc
# Procedure, shortened: as §1
# [28] = target: Neu5Ac(a2-3)Gal(b1-3)GalNAc
# Procedure, shortened: as §1
# [29] = target: Neu5Ac(a2-3)Gal(b1-3)GlcNAc(b1-4)Gal(b1-4)Glc
# Procedure, shortened: as §1
# [30] = target: Neu5Ac(a2-3)Gal(b1-4)GlcNAc(b1-3)Gal(b1-4)GlcNAc
# Procedure, shortened: as §1
# [31] = target: Neu5Ac(a2-3)Gal(b1-4)GlcNAc(b1-3)[Neu5Ac(a2-3)Gal(b1-4)GlcNAc(b1-6)]GalNAc
# Procedure, shortened: as §1
# [32] = target: Neu5Ac(a2-3)Gal(b1-4)GlcNAc6S
# Procedure, shortened: as §1
# [33] = target: Neu5Ac(a2-8)Neu5Ac(a2-3)Gal(b1-3)GalNAc(b1-4)[Neu5Ac(a2-8)Neu5Ac(a2-3)]Gal(b1-4)Glc
# Procedure, shortened: as §1
# [34] = target: Neu5Ac(a2-8)Neu5Ac(a2-3)Gal(b1-4)GlcNAc
# Procedure, shortened: as §1
# [35] = target: Neu5Ac(a2-8)Neu5Ac(a2-8)Neu5Ac(a2-8)Neu5Ac(a2-3)[GalNAc(b1-4)]Gal(b1-4)Glc
# Procedure, shortened: as §1
# [36] = target: Neu5Gc(a2-8)Neu5Ac(a2-3)Gal(b1-4)GlcNAc
# Procedure, shortened: as §1
# [37] = target: Neu5Gc(a2-8)Neu5Gc(a2-6)Gal(b1-4)GlcNAc
# Procedure, shortened: as §1
binder,measurement,setting,value
B1,glycan array binding signal (z-score),Fuc(a1-2)Gal,-0.232
same,glycan array binding signal (z-score),[1],-0.246
same,glycan array binding signal (z-score),[2],-0.242
same,glycan array binding signal (z-score),[3],-0.178
same,glycan array binding signal (z-score),[4],-0.238
same,glycan array binding signal (z-score),[5],-0.247
same,glycan array binding signal (z-score),[6],3.85
same,glycan array binding signal (z-score),[7],-0.247
same,glycan array binding signal (z-score),Fuc(a1-2)Gal6S(b1-4)Glc,-0.242
same,glycan array binding signal (z-score),[8],-0.254
same,glycan array binding signal (z-score),Fuc(a1-2)[Gal(a1-3)]Gal,-0.241
same,glycan array binding signal (z-score),[9],-0.249
same,glycan array binding signal (z-score),[10],-0.237
same,glycan array binding signal (z-score),[11],3.6
same,glycan array binding signal (z-score),[12],4.98
same,glycan array binding signal (z-score),[13],3.39
same,glycan array binding signal (z-score),[14],4.3
same,glycan array binding signal (z-score),[15],-0.251
same,glycan array binding signal (z-score),Gal(a1-2)Gal,-0.25
same,glycan array binding signal (z-score),[16],-0.252
same,glycan array binding signal (z-score),[17],3.79
same,glycan array binding signal (z-score),Gal(a1-4)Gal(b1-4)GlcNAc,-0.232
same,glycan array binding signal (z-score),Gal(b1-3)Gal(b1-4)GlcNAc,-0.245
same,glycan array binding signal (z-score),Gal(b1-3)GalNAc,-0.242
same,glycan array binding signal (z-score),[18],-0.245
same,glycan array binding signal (z-score),[19],-0.049
same,glycan array binding signal (z-score),[20],3.24
same,glycan array binding signal (z-score),Gal(b1-3)GlcNAc6S,-0.249
same,glycan array binding signal (z-score),Gal(b1-4)GlcNAc,-0.243
same,glycan array binding signal (z-score),[21],-0.27
same,glycan array binding signal (z-score),[22],-0.242
same,glycan array binding signal (z-score),[23],4.14
same,glycan array binding signal (z-score),Gal3S6S(b1-4)GlcNAc6S,-0.242
same,glycan array binding signal (z-score),GalNAc(a1-3)GalNAc,0.346
same,glycan array binding signal (z-score),[24],0.634
same,glycan array binding signal (z-score),GalNAc(b1-3)Gal,3.3
same,glycan array binding signal (z-score),[25],3.77
same,glycan array binding signal (z-score),[26],3.9
same,glycan array binding signal (z-score),GalNAc(b1-4)GlcNAc6S,4.05
same,glycan array binding signal (z-score),GlcNAc(b1-4)GlcNAc,-0.243
same,glycan array binding signal (z-score),[27],-0.253
same,glycan array binding signal (z-score),GlcNAc(b1-6)GalNAc,4.7
same,glycan array binding signal (z-score),Kdn(a2-6)Gal(b1-4)GlcNAc,-0.245
same,glycan array binding signal (z-score),[28],-0.241
same,glycan array binding signal (z-score),[29],-0.251
same,glycan array binding signal (z-score),[30],-0.238
same,glycan array binding signal (z-score),[31],-0.527
same,glycan array binding signal (z-score),[32],-0.244
same,glycan array binding signal (z-score),[33],-0.243
same,glycan array binding signal (z-score),[34],-0.259
same,glycan array binding signal (z-score),[35],3.54
same,glycan array binding signal (z-score),[36],-0.237
same,glycan array binding signal (z-score),[37],-0.246
